# Results reported in PubChem BioAssay (Tox21).
# Where “and” joins values, the source holds several entries; their conditions need not be identical. Equal entries are not always repeated. Records with an inconclusive call do not appear. A call without a number means that no potency is given here. More than one record can exist for a structure, and the calls need not agree. Calls of active or inactive are those of the source. Unless noted, the call rests on the fitted dose curve; in most records, active means well fitted curve in the direction sought with a large enough effect in the repeat runs; inconclusive means weak or mixed curves; inactive means no such curve, though single readings can be large; an effect the other way counts as inactive or inconclusive.
# Assays:
# [1] = qHTS assay to identify small molecule antagonists of the estrogen related receptor (ERR) signaling pathway from Tox21 library - cell viability counter screen (AID 1224834); further: nearly all actives have a fitted effect of over 30% in size; further: potency means the concentration at half of the fitted maximal effect
# Method in brief: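 Cytotoxicity of test substances is gauged in the same ERR cells used for the antagonist screen, after 17.5 h of compound treatment at 37 C, by CellTiter-Fluor fluorescence measured after 30 min.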
# [2] = qHTS assay to identify small molecule agonists of the constitutive androstane receptor (CAR) signaling pathway - cell viability counter screen (AID 1224836); further: nearly all actives have a fitted effect of over 45% in size; further: potency means the concentration at half of the fitted maximal effect
# Method in brief: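 Viability read-out: CellTiter-Fluor fluorescence after 23 h compound exposure at 37 C/5% CO2 in double-stable HepG2-CYP2B6-hCAR cells, with PK11195 present at 0.75 uM final; compounds tested in 15-point titration.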
# [3] = qHTS assay to identify small molecule antagonists of the constitutive androstane receptor (CAR) signaling pathway - cell viability counter screen (AID 1224837); further: nearly all actives have a fitted effect of over 45% in size; further: potency means the concentration at half of the fitted maximal effect
# Method in brief: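 Multiplexed cytotoxicity read-out for the CAR antagonist screen: double-stable HepG2-CYP2B6-hCAR cells co-treated with 50 nM CITCO (final) and compound over 15 concentrations, incubated 23 hr, then assessed by CellTiter-Fluor fluorescence.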
# [4] = molecular target: Nuclear receptor subfamily 1 group I member 3 (Homo sapiens) (UniProt Q14994); assay: qHTS assay to identify small molecule antagonists of the constitutive androstane receptor (CAR) signaling pathway (AID 1224838); further: nearly all actives have a fitted effect of over 40% in size; further: potency means the concentration at half of the fitted maximal effect
# Chain of Nuclear receptor subfamily 1 group I member 3 (Homo sapiens) (Q14994 whole entry, looked up): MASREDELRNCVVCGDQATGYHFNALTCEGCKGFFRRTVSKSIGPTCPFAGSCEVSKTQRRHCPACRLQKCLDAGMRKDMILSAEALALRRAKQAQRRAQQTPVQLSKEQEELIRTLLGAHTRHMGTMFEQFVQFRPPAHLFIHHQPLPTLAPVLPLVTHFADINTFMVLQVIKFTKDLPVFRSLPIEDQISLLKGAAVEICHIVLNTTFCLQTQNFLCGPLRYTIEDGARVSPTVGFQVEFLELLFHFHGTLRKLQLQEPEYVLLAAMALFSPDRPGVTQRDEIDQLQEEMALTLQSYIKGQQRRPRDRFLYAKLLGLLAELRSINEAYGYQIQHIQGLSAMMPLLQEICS
# Method in brief: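 Compounds were titrated across 15 concentrations onto HepG2 cells double-stably expressing hCAR and a CYP2B6-2.2kb reporter, together with 50 nM CITCO (final). After 24 h at 37 C, luciferase activity was measured by luminescence.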
# [5] = molecular target: Nuclear receptor subfamily 1 group I member 3 (Homo sapiens) (UniProt Q14994); assay: qHTS assay to identify small molecule agonists of the constitutive androstane receptor (CAR) signaling pathway (AID 1224839);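 further: HepG2 cells stably carrying human CAR and a CYP2B6 luciferase reporter; nearly all actives have a fitted effect of over 15% in size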
# Method in brief: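 Luminescence read-out (ONE-Glo, 30 min, room temperature) from double-stable HepG2-CYP2B6-hCAR cells exposed 24 h to 15-point compound series in presence of 0.75 uM PK11195 final.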
# [6] = qHTS assay to identify small molecule antagonists of the estrogen related receptor signaling pathway with the pleiotropic PPARgamma coactivator (PGC) from Tox21 10K library - cell viability counter screen (AID 1224840; active means well fitted cell-killing curve with a large enough effect in the repeat runs, not every such curve was filed as active; further: nearly all actives have a fitted effect of over 40% in size; further: potency means the concentration at half of the fitted maximal effect)
# Method in brief: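 Step one, plate 2,000 PGC/ERR cells per well; step two, incubate 6 h at 37 C/5% CO2; step three, pin-transfer compounds; step four, incubate 17.5 h; step five, add CellTiter-Fluor and read fluorescence after 30 min.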
# [7] = qHTS assay to identify small molecule antagonists of the estrogen related receptor signaling pathway with the pleiotropic PPARgamma coactivator (PGC) from Tox21 10K library (AID 1224841; call rule not given here; further: actives are mostly falling curves and most rising ones were filed inactive; nearly all actives have a fitted effect of over 50% in size; further: potency means the concentration at half of the fitted maximal effect)
# Method in brief: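 Antagonism in this quantitative HTS is taken from loss of luciferase signal in PGC/ERR cells. Cells (2,000/well) are treated with compounds in DMSO after a 6 h settling period and read by One-Glo luminescence after 18 h.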
# [8] = qHTS assay to identify small molecule agonists of the estrogen related receptor signaling pathway with the pleiotropic PPARgamma coactivator (PGC) from Tox21 10K library (AID 1224842); further: nearly all actives have a fitted effect of over 15% in size
# Method in brief: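 PGC/ERR reporter cell line, 2,000 cells per well, incubated 6 h at 37 C before 23 nL compound in DMSO was added. After 18 h at 37 C, One-Glo luminescence read following 30 min at room temperature.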
# [9] = molecular target: Thyrotropin receptor (Homo sapiens) (UniProt P16473); assay: qHTS assay to identify small molecule agonists of the thyroid stimulating hormone receptor (TSHR) signaling pathway (AID 1224843; calls by dose curve; further: nearly all actives have a fitted effect of over 45% in size)
# Chain of Thyrotropin receptor (Homo sapiens) (P16473 whole entry, looked up): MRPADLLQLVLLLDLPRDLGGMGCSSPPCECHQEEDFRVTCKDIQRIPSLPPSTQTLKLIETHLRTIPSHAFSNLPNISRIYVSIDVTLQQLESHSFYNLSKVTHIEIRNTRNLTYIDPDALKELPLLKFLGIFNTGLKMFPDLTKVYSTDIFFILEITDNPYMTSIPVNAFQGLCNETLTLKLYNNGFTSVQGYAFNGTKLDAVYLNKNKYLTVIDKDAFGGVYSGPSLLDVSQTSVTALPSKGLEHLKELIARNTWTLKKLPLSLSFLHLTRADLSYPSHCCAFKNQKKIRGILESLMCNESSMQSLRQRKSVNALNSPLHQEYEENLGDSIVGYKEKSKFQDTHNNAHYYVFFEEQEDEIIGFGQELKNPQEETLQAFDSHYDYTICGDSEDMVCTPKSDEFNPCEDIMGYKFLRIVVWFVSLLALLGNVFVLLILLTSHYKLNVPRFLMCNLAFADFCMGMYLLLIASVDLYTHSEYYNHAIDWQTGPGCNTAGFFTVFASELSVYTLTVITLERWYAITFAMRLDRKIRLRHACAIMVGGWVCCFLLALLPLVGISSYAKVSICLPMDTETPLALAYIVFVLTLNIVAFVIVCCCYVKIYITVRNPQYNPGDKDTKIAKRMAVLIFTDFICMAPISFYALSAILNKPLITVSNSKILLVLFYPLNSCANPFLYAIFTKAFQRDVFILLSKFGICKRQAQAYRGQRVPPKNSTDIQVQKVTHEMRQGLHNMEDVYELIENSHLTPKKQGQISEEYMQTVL
# Method in brief: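 TSHR-HEK293 cells in agonist mode, 30 min room-temperature step, then cAMP measured by competitive HTRF (cAMP-d2 with anti-cAMP cryptate) after 1 h at room temperature. Tested at 15 concentrations in triplicate.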
# [10] = qHTS assay to identify small molecule agonists of the hypoxia (HIF-1) signaling pathway - cell viability counter screen (AID 1224844; calls by dose curve; further: nearly all actives have a fitted effect of over 50% in size; further: potency means the concentration at half of the fitted maximal effect)
# Method in brief: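 Tox21 10K compounds were added to HRE-bla ME-180 cells (0.5% dialyzed FBS) and incubated 17 hrs at 37C; ATP-based CellTiter-Glo luminescence then reported cell viability in the same wells.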
# [11] = qHTS assay to identify small molecule agonists of H2AX (AID 1224845; active means well fitted activation curve with a large enough effect in the signal ratio in the repeat runs, not every such curve was filed as active; the % refers to the signal ratio)
# Method in brief: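 Wild-type CHO-K1 cells, plated overnight, exposed 3hr at 37C to 15 concentrations (0.76% DMSO final). Lysed, then HTRF anti-pH2AX (S139) cryptate and anti-H2AX-d2 antibodies, 24 hr room temperature; 665/620 nm emission read.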
# [12] = qHTS assay to identify small molecule agonists of the hypoxia (HIF-1) signaling pathway (AID 1224846; active means well fitted activation curve with a large enough effect in the signal ratio in the repeat runs, not every such curve was filed as active; the % refers to the signal ratio)
# Method in brief: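 Steps: seed ME-180 HRE-bla cells (2,000/well, 0.5% dialyzed FBS); incubate 5 hrs at 37C; pin-transfer compounds or DMSO; incubate 17 hrs; add LiveBLAzer B/G substrate CCF4-AM; measure reporter activation by FRET.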
# [13] = qHTS assay to identify small molecule agonists of H2AX - cell viability counter screen (AID 1224847; calls by dose curve; further: nearly all actives have a fitted effect of over 30% in size; further: potency means the concentration at half of the fitted maximal effect)
# Method in brief: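 CHO-K1 wt, 1000 cells/well, o/n 37C; cpds 15 conc, 3 h 37C, 0.76% DMSO; CellTiter-Glo, 30 min RT, luminescence.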
# [14] = qHTS assay to identify small molecule antagonists of the estrogen related receptor (ERR) signaling pathway from Tox21 library (AID 1224848); further: nearly all actives have a fitted effect of over 50% in size; further: potency means the concentration at half of the fitted maximal effect
# Method in brief: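 ERR reporter cell line (from NTP) seeded 2,000 cells/well, rested 6 h at 37 C/5% CO2, then pin-dosed with compounds in DMSO. After 18 h at 37 C, ONE-Glo added; luminescence read after 30 min at room temperature.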
# [15] = qHTS assay to identify small molecule agonists of the estrogen related receptor (ERR) signaling pathway from Tox21 library (AID 1224849; calls by dose curve; further: nearly all actives have a fitted effect of over 15% in size); settings: ERR reporter cell line, ONE-Glo luciferase, 18 h
# Method in brief: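 Agonist signal is luciferase luminescence from an ERR reporter cell line treated 18 h at 37 C with DMSO-dissolved compounds, read 30 min after ONE-Glo addition at room temperature.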
# [16] = A CellTox Green Cytotoxicity Assay to monitor cytotoxicity in HEK293 cells - 0 hour (AID 1224869); further: nearly all actives have a fitted effect of over 50% in size
# Method in brief: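 Cytotoxicity was tracked continuously in HEK293 cells by a DNA-binding dye excluded from viable cells. Compounds were transferred in DMSO 5 h after seeding; fluorescence was recorded at intervals up to 40 h.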
# [17] = molecular target: Luciferin 4-monooxygenase (Photinus pyralis) (UniProt P08659); assay: qHTS assay to identify small molecule inhibitors of firefly luciferase (AID 1224835); further: nearly all actives have a fitted effect of over 25% in size
# Chain of Luciferin 4-monooxygenase (Photinus pyralis) (P08659 whole entry, looked up): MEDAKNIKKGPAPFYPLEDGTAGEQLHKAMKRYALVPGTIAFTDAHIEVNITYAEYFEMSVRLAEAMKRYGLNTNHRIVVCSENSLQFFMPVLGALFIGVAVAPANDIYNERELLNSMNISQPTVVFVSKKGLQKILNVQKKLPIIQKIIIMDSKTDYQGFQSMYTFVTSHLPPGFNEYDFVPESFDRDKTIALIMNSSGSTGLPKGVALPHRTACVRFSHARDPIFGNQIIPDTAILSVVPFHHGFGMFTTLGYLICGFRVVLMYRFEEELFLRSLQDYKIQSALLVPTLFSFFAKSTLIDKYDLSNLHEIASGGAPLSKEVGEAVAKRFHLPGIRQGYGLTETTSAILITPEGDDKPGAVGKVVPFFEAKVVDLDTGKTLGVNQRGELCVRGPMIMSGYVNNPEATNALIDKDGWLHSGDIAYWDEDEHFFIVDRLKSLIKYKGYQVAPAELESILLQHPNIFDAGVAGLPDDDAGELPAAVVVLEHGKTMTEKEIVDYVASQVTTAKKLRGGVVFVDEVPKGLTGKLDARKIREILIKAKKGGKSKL
# Method in brief: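 Biochemical qHTS: compounds run as interplate titrations against purified firefly enzyme, with D-luciferin and ATP each at its KM concentration. Light output recorded by CCD imaging.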
# [18] = qHTS RealTime-Glo MT Cell Viability Assay in HepG2 cells - 24 hour (AID 1224867); further: nearly all actives have a fitted effect of over 50% in size
# Method in brief: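 Cells + NanoLuc/prosubstrate dispensed (600 cells/well) → 5 h at 37 C/5% CO2 → compounds in DMSO transferred → 40 h incubation at 37 C, luminescence read at 0, 8, 16, 24, 32, 40 h.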
# [19] = qHTS RealTime-Glo MT Cell Viability Assay in HEK293 cells - 32 hour (AID 1224868); further: nearly all actives have a fitted effect of over 50% in size; further: potency means the concentration at half of the fitted maximal effect
# Method in brief: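 Tox21 10K qHTS, HEK293, 600 cells/well, RealTime-Glo reagent co-dispensed with cells; 5 h preincubation, compound by pintool, 37 C, luminescence at 0–40 h.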
SMILES,Potency [1],Potency [2],Potency [3],Potency [4],Potency [5],Potency [6],Potency [7],Potency [8],Potency [9],Potency [10],Potency [11],outcome [12],Potency [13],Potency [14],"activity change, positive = activation ([15]; at 92.4 µM (top of the series))",Potency [16],Potency [17],Potency [18],Potency [19],"activity change, positive = activation ([15]; at 42.5 µM (top of the series))"
C=C(C)C(=O)OCCCCCCCCCCCC,inactive,inactive,inactive,inactive,inactive,inactive,inactive,inactive,inactive,inactive,inactive,inactive,inactive,inactive,5.32% (inactive) and 1.41% (inactive),inactive,,,,
CC(C)Cc1ccccc1,inactive,inactive,inactive,,,inactive,,,inactive,inactive,inactive,inactive,inactive,,,,inactive,inactive,inactive,
Nc1cc(-c2ccncc2)c[nH]c1=O,inactive,inactive,inactive,,,inactive,inactive,inactive,inactive,inactive,inactive,,inactive,inactive,-0.579% (inactive),,,inactive,inactive,-5.23% (inactive)
COCC(=O)O,inactive,inactive,inactive,,,inactive,,,inactive,inactive,inactive,inactive,inactive,,,,,inactive,inactive,
CCCCC(CC)COC(=O)CCCCCCCC(=O)OCC(CC)CCCC (stereo unspecified),17.2 µM (active) and inactive,,,24.3 µM (active) and inactive,inactive,8.63 µM (active) and inactive,24.3 µM (active) and inactive,inactive,inactive,inactive,inactive,inactive,inactive,7.7 µM (active) and inactive,-81.2% (inactive) and -2.38% (inactive),,,inactive,6.17 µM (active) and inactive,
CCC(=O)O,inactive,inactive,inactive,,,inactive,,,,inactive,inactive,inactive,inactive,,,inactive,,,inactive,
NC(=O)NNc1ccccc1,inactive,inactive,inactive,inactive,inactive,inactive,,,inactive,inactive,inactive,inactive,inactive,,,inactive,,,,
O=C(Oc1ccccc1)c1ccc(O)cc1,inactive,inactive,inactive,,,inactive,,,inactive,inactive,inactive,inactive,,,,inactive,,,inactive,
CCCCCC/C=C/CCCCCCCC(=O)O,inactive,inactive,inactive,inactive,inactive,inactive,,,inactive,inactive,inactive,inactive,inactive,,,,,,inactive,
CCCCCCCCCCC=CC1CC(=O)OC1=O (stereo unspecified),inactive,inactive,inactive,inactive,inactive,inactive,,,inactive,inactive,inactive,inactive,inactive,,,inactive,,inactive,inactive,
Oc1c(Cl)cc(Cl)c(Cl)c1Cl,inactive,inactive,inactive,,,inactive,59.8 µM (active) and 54.5 µM (active),inactive,inactive,inactive,,inactive,111 µM (active),53.3 µM (active) and 48.6 µM (active),-46.5% (inactive) and -37.8% (inactive),inactive,,,,
C=C(C)C(=O)OCCCCCC,inactive,inactive,inactive,,,inactive,,,inactive,inactive,inactive,inactive,inactive,,,inactive,,inactive,,
CN(C)c1ccc(C(=N)c2ccc(N(C)C)cc2)cc1,24 µM (active) and 20.9 µM (active),24 µM (active) and 23.4 µM (active),24 µM (active) and 26.3 µM (active),52.4 µM (active),inactive,30.3 µM (active) and 20.9 µM (active),,,,inactive,,inactive,39.6 µM (active) and 24.4 µM (active),,,,,,3.05 µM (active) and 2.97 µM (active),
Oc1ccc2ccccc2c1,inactive,inactive,inactive,,,inactive,,,inactive,35.5 µM (active),inactive,inactive,inactive,,,inactive,,inactive,inactive,
CC(C)(C)C(=O)C1C(=O)c2ccccc2C1=O,60.5 µM (active) and 43.3 µM (active),,,inactive,,48.1 µM (active) and inactive,,,inactive,inactive,,inactive,88.9 µM (active) and 56.6 µM (active),,,inactive,,inactive,inactive,
CS(=O)(=O)c1ccc([C@@H](O)[C@@H](CO)NC(=O)C(Cl)Cl)cc1,inactive,inactive,inactive,inactive,inactive,inactive,,,,inactive,inactive,,inactive,,,inactive,,inactive,inactive,
OCC#CCO,inactive,inactive,inactive,,,inactive,,,inactive,inactive,inactive,inactive,inactive,,,inactive,,,inactive,
